Screens (PubChem BioAssay)
A selection: hits, their analogues and other compounds. The true share with any hit is near 3.2%.
MEKK2wt PB1 HTS: raises or lowers MEK5 binding to wildtype human MEKK2 PB1 domain; bead flow cytometry, Alexa488-MEK5 binding to MEKK2 WT; actives lie on both sides; AID 1531; binding response (% of control), % at 10 µM; 1.1% of 290,000 active; Q9Y2U5; in the data active means binding response below about 67% or above about 130%
CendR NRP1 mod: alters CendR peptide binding to human NRP-1. O14786. FAM-RPARPAR peptide binding to NRP-1, fluorescence polarization. inhibition, % at 25 µM. 0.85% of 360,000 active. AID 602438;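 active means inhibition or corrected inhibition above about 18%, plus a signal ratio from 0.5 to 1.5, limit read from the data, passing the limit was not always enough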
SKN-1 block: inhibitors of C. elegans SKN-1; AID 624304; 0.49% of 360,000 active; C. elegans VP596 Pgst-4::GFP/RFP ratio, acrylamide-induced, 24 h; inhibition, % at 21.8 µM;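 active means interference check ratio from 0.5 to 1.5 plus GFP to RFP signal ratio inhibition reaching or exceeding a fixed threshold, cut at about 30% in these data, passing the limit was not always enough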
MEKK2mut PB1 HTS: signal of MEK5 binding to mutant human MEKK2 PB1 domain. bead flow cytometry, Alexa488-MEK5 binding to MEKK2 mutant. percent response, % at 10 µM. 0.35% of 290,000 active; in the data active means percent response above about 24%, passing the limit was not always enough
MEKK3 PB1 HTS: MEKK3-MEK5 PB1 interaction, increase or decrease; Q99759; bead-based flow cytometry, Alexa488-MEK5 binding to MEKK3; actives lie on both sides; 0 = blocked by unlabeled MEK5, 100 = vehicle; binding response (% of control), % at 10 µM; 1.4% of 290,000 active;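 active means binding response more than 3 SD above or below the average of its plate-row segment, actives on both sides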;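 further: Alexa488 bead fluorescence after subtracting the streptavidin-only scavenger bead signal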
MEKK2wt confirm: raises or lowers MEK5 binding to wildtype human MEKK2, retest. 2.4% of 5,900 active. AID 1892. bead flow cytometry, Alexa488-MEK5 binding to MEKK2 WT; actives lie on both sides. shares compounds with MEKK3 PB1 HTS. binding response (% of control), % at 10 µM; in the data active means binding response below about 16% or above about 210%; inactive means in between
MEKK2mut confirm: signal of MEK5 binding to mutant human MEKK2, retest. shares compounds with MEKK3 PB1 HTS. bead flow cytometry, Alexa488-MEK5 binding to MEKK2 mutant. percent response, % at 10 µM. 2% of 5,900 active; in the data active means percent response mostly above about 71%, no sharp cut-off; inactive means mostly below about 38%;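 further: higher means compound restores mutant binding toward wildtype level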
MEKK3 confirm: MEKK3-MEK5 PB1 inhibition, single concentration confirmation | 1.8% of 5,900 active | bead flow cytometry, Alexa488-MEK5 binding to MEKK3; stronger effect = lower value | binding response (% of control), % at 10 µM | shares compounds with MEKK3 PB1 HTS;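 active means binding response below 72% of control, or above a set upper limit, though filed actives all read lower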;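 further: 100% = DMSO only wells and 0% = binding blocked by excess unlabeled MEK5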
The depositor's hits bear a star; nt = no result shown; [ ] = another dose, or the depositor's remark.

SMILES	MEKK2wt PB1 HTS	CendR NRP1 mod	SKN-1 block	MEKK2mut PB1 HTS	MEKK3 PB1 HTS	MEKK2wt confirm	MEKK2mut confirm	MEKK3 confirm
Cc1ncoc1C(=O)Nc1ccc2c(c1)OCCO2	102	-8	-3	6	101	nt	nt	nt
O=C(Cn1cc(SCc2cccc(Cl)c2)c2ccccc21)N1CCOCC1	111	3	11	1	140*	101	-17	98
CC1(Cc2cc(Cl)ccc2C(F)(F)F)C(=O)Nc2c(Cl)cccc21 (stereo not drawn)	nt	9	-12	nt	nt	nt	nt	nt
COc1cc(C)ccc1OCCOCCOc1cc(C)c(C)cc1Br	106	-2	6	0	134*	104	10	103
CCC(C)NCCOc1cccc(Br)c1 (stereo not drawn)	100	6	-1	-1	157*	103	2	101
O=C(C1=C[C@H](c2ccc(C(F)(F)F)cc2)C[C@H](OCCCCO)O1)N1CCOCC1	100	-1	-4	-3	82*[inhibitor]	99	-3	98
CCN(CC)c1ccc2cc(-c3nnc(-c4ccccc4)o3)c(=O)oc2c1	60*[inhibitor]	133	-65	-3	89	75	-14	94
CCCc1cc(-c2nc(-c3ccc(Br)cc3)cs2)ccn1	107	9	19	-1	103	nt	nt	nt
Cc1ccc(NC(=O)CNC2CCCCC2)cc1Cl	99	-6	-3	2	96	nt	nt	nt
N#CC1c2ccccc2C=CN1C(=O)N(c1ccccc1)c1ccccc1 (stereo not drawn)	nt	6	-11	nt	nt	nt	nt	nt
O=C(N/C(=C\c1cccc(Br)c1)C(=O)N1CCCCC1)c1ccco1	95	11	-8	-6	102	nt	nt	nt
CCOc1nc(Nc2ccc(OC)c(Cl)c2)nc(N2CCN(c3ccc(OC)cc3)CC2)n1	77	5	19	33*	79*[inhibitor]	112	4	103
COC(=O)CN(C#N)c1nc(C)cc(C)n1	112	-21	6	1	133*	102	-1	102
Cc1noc(C)c1C(=O)OCC(=O)NC(=O)NC12CC3CC(CC(C3)C1)C2	97	1	2	0	99	nt	nt	nt
O=C(Nc1ccccc1)c1cccc(C(F)(F)F)c1	108	-1	7	1	144*	104	1	105
COc1ccc(N2CC(C)Cn3c2nc2c3c(=O)n(Cc3ccccc3)c(=O)n2C)c(OC)c1 (stereo not drawn)	82	-20	7	-2	73*[inhibitor]	98	-7	105
C/C(=N\NC(=O)c1ccc(Br)cc1)C1C(=O)c2ccccc2C1=O	105	0	8	3	103	nt	nt	nt
CN1C(=O)c2oc3ccccc3c(=O)c2C1c1cccnc1 (stereo not drawn)	nt	18	0	nt	nt	nt	nt	nt
O=C(Nc1ccccc1N1CCOCC1)C1CCCO1 (stereo not drawn)	nt	-3	-26	nt	nt	nt	nt	nt
Cc1ccc(NC(=O)COC(=O)CCC2CCCC2)cc1S(=O)(=O)N1CCOCC1	nt	2	11	nt	nt	nt	nt	nt
CCN(CC)CCOC(=O)c1ccc(N/C=C(/C#N)c2nc(-c3ccc4c(c3)OCO4)cs2)cc1	58*[inhibitor]	-90	11	4	22*[inhibitor]	101	-20	39*
CSc1c(CC(=O)Nc2ccccc2)n(C)c2ccccc12	110	12	-31	7	104	nt	nt	nt
COc1cc(OC)c2c(-c3ccccc3)cc(=O)oc2c1C(CCN1CCCC(C)C1)c1ccc2c(c1)OCO2 (stereo not drawn)	183*	1	11	26*	123	169	35	105
O=C(O)C1CCN(S(=O)(=O)c2ccc3[nH]ccc3c2)CC1	nt	-8	13	nt	nt	nt	nt	nt
N#CCCN(C(=O)COC(=O)C1CCN(S(=O)(=O)c2ccccc2C(F)(F)F)CC1)c1ccccc1	nt	-8	-8	nt	nt	nt	nt	nt
SMILES	MEKK2wt PB1 HTS	CendR NRP1 mod	SKN-1 block	MEKK2mut PB1 HTS	MEKK3 PB1 HTS	MEKK2wt confirm	MEKK2mut confirm	MEKK3 confirm
CSc1ncc(Cl)c(C(=O)Nc2cccc3ccccc23)n1	102	-4	4	0	128*	101	-2	99
CCCOc1ccc2c(c1)C(=NN=C(N)N)c1cc(OCCC)ccc1-2	191*	-6	-5	32*	99	249*	88*	111
FC(F)(F)c1ccc(Cl)c(-n2c(-c3cc(C4CC4)[nH]n3)n[nH]c2=S)c1	96	8	11	-5	95	nt	nt	nt
CCCC(C)NC(=O)Cc1ccc(Br)cc1 (stereo not drawn)	108	-5	2	0	140*	102	2	99
COc1cc(CCC(=O)OCC(=O)Nc2nc(C)c(Cl)cc2Cl)cc(OC)c1OC	12*[inhibitor]	-5	-2	-32	102	95	-10	97
COc1cc2c(C(=O)NCCCN3CCN(c4cccc(Cl)c4)CC3)cn(C)c(=O)c2cc1OC	146*	3	6	13	127*	123	17	105
C[C@@H]1CN([C@@H](C)CO)C(=O)c2cc(N(C)C)ccc2O[C@@H](C)CCCCO[C@@H]1CN(C)Cc1ccc2c(c1)OCO2	nt	-31	5	nt	nt	nt	nt	nt
Cc1ccc(C(=O)NCC(=O)OC(C)C(=O)Nc2ccc(N(C)C)cc2)cc1C (stereo not drawn)	132	14	-4	8	141*	102	0	104
O=C1CCN(CCc2ccccc2)CCN1[C@H](CO)c1ccccc1	98	5	12	-3	97	nt	nt	nt
CC1=C(C(=O)OC2CCCC2)C(c2coc3ccccc3c2=O)C2=C(CCCC2=O)N1 (stereo not drawn)	117	-9	6	0	133*	113	-3	87
O=C1NC[C@H](CCCCN2C[C@H](Cc3ccc(O)cc3)N(CC3CCCCC3)C(=O)C2=O)N(CCc2ccc(O)cc2)C1=O	nt	3	2	nt	nt	nt	nt	nt
CCOc1ccc(NC(=S)NCCCN2CCN(c3ccc(OC)cc3)CC2)cc1	140*	-2	-2	8	115	138	29	102
Cc1ccc2ccccc2[n+]1CCCS(=O)(=O)[O-]	111	0	-3	1	106	nt	nt	nt
S=C(NCCCN1CCOCC1)NCCCN1CCOCC1	95	-2	7	-2	102	nt	nt	nt
COc1ccc(C(C)NCCC(c2ccc(OC(C)C)cc2)c2ccccc2OC)cc1 (stereo not drawn)	194*	-4	-3	45*	110	180	44	109
Cc1nc2ccccn2c1C(=O)Nc1ccc2c(c1)OCCO2	112	2	0	7	132*	105	4	105
